Experimental data from PubChem BioAssay AID1159580 (chemical genetic matrix, 2015).
The campaign covered roughly 5,500 compounds. About 2,000 (36%) were called active. Roughly 18% stayed inconclusive and do not appear here. Rule as the data show it: active = normalized growth mostly below about 0.91 (no sharp cut-off); inconclusive = no clear call, values can overlap the other calls; inactive = mostly above about 0.92. The list shows a part of the results.

Assay: chemical genetic growth profiling, strain panel (AID 1159580);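 also: tested at 20 µM; growth read once vehicle control cultures reached saturation at 30 °C; 1 = growth at the plate median or of vehicle wells; lower values mean less growth of the strain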
Settings: growth OD

Measured: normalized growth

CCCCCC(C)N (configuration not stated)
inactive: S. cerevisiae deletion strains, locus YJR075W, strain HOC1, active compounds read low 1.02 | S. cerevisiae deletion strains, locus YKL009W, strain mrt4, active compounds read low 0.946 | S. cerevisiae deletion strains, locus YKL068W, active compounds read low 1 | S. cerevisiae deletion strains, locus YKL085W, strain MDH1 (second series), active compounds read low 1.05 | S. cerevisiae deletion strains, locus YKL085W, strain MDH1, active compounds read low 1.05 | S. cerevisiae deletion strains, locus YKL160W, strain elf1, active compounds read low 1.03 | S. cerevisiae deletion strains, locus YKL190W, strain CNB1, active compounds read low 1.02 | S. cerevisiae deletion strains, locus YKR001C, strain vps1, active compounds read low 0.988 | S. cerevisiae deletion strains, locus YKR026C, strain gcn3, active compounds read low 1.03 | S. cerevisiae deletion strains, locus YKR091W, strain srl3, active compounds read low 1.02 | S. cerevisiae deletion strains, locus YLL001W, strain dnm1, active compounds read low 1.03 | S. cerevisiae deletion strains, locus YLL026W, active compounds read low 1.03 | S. cerevisiae deletion strains, locus YLL041C, strain sdh2, active compounds read low 1.02 | S. cerevisiae deletion strains, locus YLR027C, strain aat2, active compounds read low 1.03 | S. cerevisiae deletion strains, locus YLR039C, strain RIC1, active compounds read low 1.04 | S. cerevisiae deletion strains, locus YLR058C, strain SHM2, active compounds read low 1.02 | S. cerevisiae deletion strains, locus YLR102C, strain apc9, active compounds read low 0.995 | S. cerevisiae deletion strains, locus YLR113W, strain HOG1, active compounds read low 0.978 | S. cerevisiae deletion strains, locus YLR221C, strain rsa3, active compounds read low 1.03 | S. cerevisiae deletion strains, locus YLR258W, strain gsy2, active compounds read low 1.02 | S. cerevisiae deletion strains, locus YLR262C, strain YPT6 (second series), active compounds read low 1.05 | S. cerevisiae deletion strains, locus YLR262C, strain YPT6, active compounds read low 1.05 | S. cerevisiae deletion strains, locus YLR268W, strain sec22, active compounds read low 0.972 | S. cerevisiae deletion strains, locus YLR320W, strain mms22, active compounds read low 1.04 | S. cerevisiae deletion strains, locus YLR330W, strain CHS5, active compounds read low 1.01 | S. cerevisiae deletion strains, locus YLR342W, strain FKS1 (second series), active compounds read low 1.03 | S. cerevisiae deletion strains, locus YLR342W, strain FKS1, active compounds read low 1.03 | S. cerevisiae deletion strains, locus YLR357W, strain rsc2, active compounds read low 1.05 | S. cerevisiae deletion strains, locus YLR370C, strain arc18, active compounds read low 1.04 | S. cerevisiae deletion strains, locus YLR371W, strain rom2, active compounds read low 0.989 | S. cerevisiae deletion strains, locus YLR384C, strain iki3, active compounds read low 1.02 | S. cerevisiae deletion strains, locus YLR418C, strain cdc73, active compounds read low 0.994 | S. cerevisiae deletion strains, locus YML016C, strain PPZ1, active compounds read low 1.01 | S. cerevisiae deletion strains, locus YML032C, strain rad52, active compounds read low 0.986 | S. cerevisiae deletion strains, locus YML120C, strain ndi1, active compounds read low 1.03 | S. cerevisiae deletion strains, locus YML124C, strain tub3, active compounds read low 0.997 | S. cerevisiae deletion strains, locus YMR058W, strain fet3, active compounds read low 1.02 | S. cerevisiae deletion strains, locus YMR078C, strain ctf18, active compounds read low 0.98 | S. cerevisiae deletion strains, locus YMR125W, strain sto1, active compounds read low 1.03 | S. cerevisiae deletion strains, locus YMR129W, active compounds read low 1.02 | S. cerevisiae deletion strains, locus YMR205C, strain PFK2, active compounds read low 1.05 | S. cerevisiae deletion strains, locus YMR223W, strain ubp8, active compounds read low 1.02 | S. cerevisiae deletion strains, locus YMR231W, strain pep5, active compounds read low 1.03 | S. cerevisiae deletion strains, locus YMR263W, strain SAP30, active compounds read low 1.02 | S. cerevisiae deletion strains, locus YMR307W, strain GAS1, active compounds read low 1.03 | S. cerevisiae deletion strains, locus YNL067W, strain RPL9B, active compounds read low 1.01 | S. cerevisiae deletion strains, locus YNL071W, strain lat1, active compounds read low 1.03 | S. cerevisiae deletion strains, locus YNL128W, strain TEP1, active compounds read low 1.01 | S. cerevisiae deletion strains, locus YNL153C, strain GIM3, active compounds read low 1.01 | S. cerevisiae deletion strains, locus YNL183C, strain NPR1, active compounds read low 0.943 | S. cerevisiae deletion strains, locus YNL209W, strain ssb2, active compounds read low 1.03 | S. cerevisiae deletion strains, locus YNL233W, strain BNI4, active compounds read low 1.02 | S. cerevisiae deletion strains, locus YNL248C, strain rpa49, active compounds read low 1.03 | S. cerevisiae deletion strains, locus YNL250W, strain rad50, active compounds read low 0.994 | S. cerevisiae deletion strains, locus YNL271C, strain bni1, active compounds read low 0.985 | S. cerevisiae deletion strains, locus YNL298W, strain CLA4, active compounds read low 0.989 | S. cerevisiae deletion strains, locus YNL307C, strain MCK1, active compounds read low 0.999 | S. cerevisiae deletion strains, locus YNL322C, strain KRE1 (second series), active compounds read low 1.04 | S. cerevisiae deletion strains, locus YNL322C, strain KRE1, active compounds read low 1.01 | S. cerevisiae deletion strains, locus YNR049C, strain mso1, active compounds read low 1.03 | S. cerevisiae deletion strains, locus YNR052C, strain pop2, active compounds read low 0.988 | S. cerevisiae deletion strains, locus YOL006C, strain TOP1, active compounds read low 1.01 | S. cerevisiae deletion strains, locus YOL012C, strain htz1 1.25 | S. cerevisiae deletion strains, locus YOL147C, strain pex11, active compounds read low 1 | S. cerevisiae deletion strains, locus YOR001W, strain rrp6, active compounds read low 1 | S. cerevisiae deletion strains, locus YOR061W, strain CKA2, active compounds read low 1.02 | S. cerevisiae deletion strains, locus YOR069W, strain VPS5, active compounds read low 1.01 | S. cerevisiae deletion strains, locus YOR070C, strain gyp1, active compounds read low 1.02 | S. cerevisiae deletion strains, locus YOR080W, strain dia2, active compounds read low 1.04 | S. cerevisiae deletion strains, locus YOR083W, strain WHI5, active compounds read low 1.02 | S. cerevisiae deletion strains, locus YOR106W, strain vam3, active compounds read low 1.04 | S. cerevisiae deletion strains, locus YOR136W, strain idh2, active compounds read low 0.988 | S. cerevisiae deletion strains, locus YOR144C, strain elg1, active compounds read low 0.992 | S. cerevisiae deletion strains, locus YOR184W, strain ser1, active compounds read low 0.982 | S. cerevisiae deletion strains, locus YOR231W, strain MKK1, active compounds read low 0.997 | S. cerevisiae deletion strains, locus YOR265W, strain rbl2, active compounds read low 1.02 | S. cerevisiae deletion strains, locus YOR270C, strain vph1, active compounds read low 1.07 | S. cerevisiae deletion strains, locus YOR290C, strain snf2, active compounds read low 1.02 | S. cerevisiae deletion strains, locus YOR316C, strain cot1, active compounds read low 0.999 | S. cerevisiae deletion strains, locus YPL051W, strain arl3, active compounds read low 1.01 | S. cerevisiae deletion strains, locus YPL055C, strain LGE1, active compounds read low 1.03 | S. cerevisiae deletion strains, locus YPL078C, strain atp4, active compounds read low 1.03 | S. cerevisiae deletion strains, locus YPL106C, strain sse1, active compounds read low 1.03 | S. cerevisiae deletion strains, locus YPL240C, strain hsp82, active compounds read low 1.03 | S. cerevisiae deletion strains, locus YPL241C, strain CIN2, active compounds read low 1 | S. cerevisiae deletion strains, locus YPL256C, strain CLN2, active compounds read low 0.992 | S. cerevisiae deletion strains, locus YPR119W, strain clb2, active compounds read low 0.989 | S. cerevisiae deletion strains, locus YPR141C, strain kar3, active compounds read low 0.99 | S. cerevisiae deletion strains, locus YPR163C, strain tif3, active compounds read low 0.992 | S. cerevisiae deletion strains, locus YPR167C, strain met16, active compounds read low 0.998 | S. cerevisiae deletion strains, strain wtn01, active compounds read low 0.997 | S. cerevisiae strains, strain wild type, active compounds read low 1.01
